The values below come from ChEMBL document CHEMBL4513216, “Probing the Open Global Health Chemical Diversity Library for Multistage-Active Starting Points for Next-Generation Antimalarials” (ACS Infect Dis, 2020).

Screen size: about 65,000 compounds; about 2,100 (3.2%) showed an effect of 50% or more. The median lay at about -52%. Only a selection was taken, and strong results are over-represented in it overall.

In this test the test system is Plasmodium falciparum. Kind of test: Screen against P. falciparum Asexual Blood Stage (ABS), at 5uM. In kind it is functional, Dd2. The conditions noted are these: tested at 5 uM.
Take `Cc1n[nH]cc1CNCc1ccnc(OCC(F)(F)F)c1`: the INHIBITION is recorded as -64.7%. `CC(C)C(=O)N1CCC2(CN(CC3CCCC3)C2)C1`: the INHIBITION is recorded as -67.5%.

In the case of `Cc1nccn1CCCn1cncc1-c1ccc2c(c1)CCC(C)N2C` (stereo unspecified), the INHIBITION is given as 66.4%. The figure for `CCOCC(O)CN1CCN(C(=O)C2CCCCC2)CC1` (stereo unspecified) is -108%; for `Cc1cc(C)n(CC(=O)NC(Cc2ccsc2)c2ccccn2)c(=O)n1` (stereo unspecified) it is -151%; for `CCOc1ccc(Cl)cc1C(C(=O)O)N1CCCC1` (stereo unspecified) it is 2.39%. On to `CCCS(=O)(=O)N1CCC(NC(=O)c2cc3ccccc3s2)CC1`, for which the INHIBITION is given as 7.92%. Consider `COc1cccc(CNCCNS(=O)(=O)Cc2ccccc2)c1`, for which the INHIBITION turned out to be 55.5%. As to `CCc1nc(C)c(CC(=O)N2CCC3(CC2)OCCCC3O)c(=O)[nH]1` (stereo unspecified), the INHIBITION turned out to be -109%. The same measure for `Cc1noc(C)c1CN1CCC(c2nc3cc(Cl)ccc3o2)CC1`: 58.5%; for `CN1CCc2c1nc1c(c2N)CCC1`: -64.6%. With `O=C(c1ccsc1)N1C[C@H]2CCC[C@@]2(COCc2cccnc2)C1`, the INHIBITION is recorded as -29.9%. The same measure for `NC(=O)C(NC1CCN(CC2CCCCC2)CC1)c1ccccc1` (stereo unspecified): -75%; for `Cc1cccnc1CC(C)Nc1nc(N)nc2c1CCNC2` (stereo unspecified): -92%. `CO[C@H]1CN(Cc2c(C)ccc3ncccc23)CC[C@H]1N`: the INHIBITION was 67.2%. Regarding `NC(=O)N1CCC2(CC1)CN(c1ccsc1)C(=O)CO2`, the INHIBITION is given as -60.1%. The same measure for `Cc1ccc(CN(CCN(C)C)Cc2nc3ccccc3[nH]2)s1`: 61.2%; for `Cn1ccnc1C(NCc1csc(Br)c1)c1ccccc1` (stereo unspecified): 28.4%. Take `Cc1cc(C)c(CNC(=O)N(C)Cc2ccc3c(c2)OCO3)c(=O)[nH]1`: the INHIBITION was -71.6%. On to `Cn1ccnc1NC[C@@H]1CCC[C@@H]2CN(CC3CC3)C[C@@H]21`, for which the INHIBITION is reported as -46.7%. Turning to `CC(C)CC(=O)N1CC(=O)c2sc(Nc3ccc(F)cc3F)nc2C1`, the INHIBITION is -30.6%. For the compound `CCN1CCc2cc(-c3cncn3CCNC3CCS(=O)(=O)C3)ccc21` (stereo unspecified), the INHIBITION is 3.68%.

For `O=C(NCc1cccnc1)[C@H]1CC[C@@H]2[C@@H](CCN2c2ncccn2)O1`, the INHIBITION was 41.4%. For the compound `COc1cc(C(C)NCc2scnc2C)ccc1SC(F)F` (stereo unspecified), the INHIBITION was 19.3%. On to `Cc1nc2cc(C3CCN(Cc4ccccc4F)C3)nn2c(O)c1C` (stereo unspecified), for which the INHIBITION came to 50.3%. The same measure for `Cc1noc([C@@H]2C[C@H]3OCC[C@H]3N(Cc3cc(C)c(C)o3)C2)n1`: -151%.

On to `CCC(=O)c1ccc(Br)cc1NN1c2cc(Br)ccc2C(=O)C1(C)OC` (stereo unspecified), for which the INHIBITION was 43.1%. Take `O=C(c1cc(Cl)c[nH]1)N1CCCC(c2cc(C(F)(F)F)[nH]n2)C1` (stereo unspecified): the INHIBITION is on record as 20.5%.

Take `Cc1cnc(N2CCc3c(c(COc4cncnc4)nn3C)C2)nc1`: the INHIBITION is listed as -95%. The figure for `CN(C)c1ccc(CNC2(c3ccc(F)cc3)CCOCC2)cc1F` is 28.8%; for `CN(Cc1ccccn1)C(CO)c1cccc(Br)c1` (stereo unspecified) it is -68.3%. The figure for `C[C@@H](CO)NC(=O)c1ccc2nc(NS(C)(=O)=O)sc2c1` is -104%; for `Cc1nc(C)c(C)c(N2CCC(NCCOc3ccccc3)CC2)n1` it is 63.1%; for `Cc1cc(C(=O)N2CCO[C@H]3[C@H](Oc4ccccn4)CC[C@@H]32)c(C)[nH]1` it is 51.5%. The same measure for `O=c1c(NCc2ccncc2)c(NCC(O)CN2CCOCC2)c1=O` (stereo unspecified): -27%; for `O=C(NC1CCCN(CCCc2ccccc2)C1)c1ccncc1` (stereo unspecified): -29.1%.

For `Cc1ccc(C(=O)NCc2cc(F)ccc2N2CCCN(C)CC2)o1`, the INHIBITION was determined as 34.9%. As to `Cc1nc(C)c(CNC(=O)N2CCN(c3ccc(Cl)cn3)CC2)s1`, the INHIBITION is given as -49.6%. Regarding `CN(Cc1ccco1)[C@@H]1CN(Cc2ccccn2)C[C@@H]2CCCO[C@@H]21`, the INHIBITION worked out at 31.5%. The same measure for `COc1ccccc1CN1CCCC2(Cc3ccccc3CNC2=O)C1` (stereo unspecified): 54.5%; for `O=C1c2cc(Br)cc(Br)c2OCC1(CN1CCCC1)CN1CCCC1`: -65.9%; for `O=C(CCn1cccn1)N1CCN(CC(F)F)CC1`: -177%.

As for `Cc1ccc(C(C)N(C)Cc2nc3c(cnn3C)c(=O)[nH]2)cc1` (stereo unspecified), the INHIBITION is -137%. The figure for `CNC(=O)c1cccnc1N1CCC(Oc2ccc(F)cc2)CC1` is -88.2%; for `CN([C@@H]1CC[C@@H](N2CCOCC2)[C@@H]1O)S(=O)(=O)c1ccccc1` it is -97.1%. Consider `O=C(NCC1CC1)Nc1ccc(OCC(F)(F)F)nc1`, for which the INHIBITION is 52.7%. The figure for `O=C(CN1CCN(C(=O)c2cccc(-c3ccoc3)c2)CC1)C1CC1` is -3.7%.

As to `Cc1cc(CC(C)Nc2ncc(C)c(N(C)C)n2)[nH]n1` (stereo unspecified), the INHIBITION amounted to -13.9%. The figure for `Cc1cccc2cc(CO)c(N3Cc4cnc(C(C)(C)C)nc4C3)nc12` is 66.5%; for `CS(=O)(=O)N1CC2(CCN(CC3CCCCC3)CC2)Cc2ccccc21` it is 63.8%. On to `CCCc1cncnc1N1CCC(NCc2ccc(O)cc2)CC1`, for which the INHIBITION was 50.2%. The figure for `CCCN1C[C@@H]2CC[C@H]1CN(Cc1ccc(-n3cccn3)cc1)C2` is 30.8%. The figure for `Cc1nccc(N[C@H]2CN(CCS(C)(=O)=O)C[C@@H]2C2CC2)n1` is -88.4%. With `COc1cc(CNC2CCN(c3ccccc3)C2)cc(OC)c1OC` (stereo unspecified), the INHIBITION stood at 64.6%. With `CC(C(=O)Nc1ccc(N2CCOCC2)nc1)n1cncn1` (stereo unspecified), the INHIBITION is on record as -27%. The figure for `Cc1oc(C)c(C(=O)NCc2ccccn2)c1C` is -148%. The figure for `Cc1cnc(C(=O)N2CCC3(CC2)CN(c2ccccn2)CCO3)cn1` is -79.7%; for `COc1ccc(C)c(NC(=O)NCc2ncnn2C)c1` it is -80.2%; for `CCN1CCCC(O)(c2nc(C)c(CCOc3ccccc3Cl)s2)CC1` (stereo unspecified) it is 21%. The figure for `CCc1nc(C)c(C(=O)NCCn2nc3ccccn3c2=O)s1` is -71.9%; for `Cc1cc2ccccc2n1CCC(=O)N1CCCC(O)(CN(C)C)CC1` (stereo unspecified) it is 55.2%. Consider `CCc1nc(C2CCCN2CCS(=O)(=O)c2ccccc2)no1` (stereo unspecified), for which the INHIBITION amounted to 60%. `CN1C(=O)CC[C@@H]2[C@H]1CCN2S(=O)(=O)c1cccs1`: the INHIBITION is 47.1%. As to `CN1CCC2(COCCN(Cc3cccc(C#N)c3)C2)C1` (stereo unspecified), the INHIBITION stood at 57%. On to `N#Cc1cccc(NC(=O)C2CCCN2c2nccs2)c1` (stereo unspecified), for which the INHIBITION came out at 58.1%.

On to `COc1ccccc1OCCNCc1c(C)nn(C)c1N(C)C`, for which the INHIBITION was determined as 60%. The figure for `COc1cccc(CNC2CCSC2)c1OC` (stereo unspecified) is -18.4%. Take `CC(NCc1cccs1)c1ccc(OCc2nccn2C)cc1` (stereo unspecified): the INHIBITION was -50.1%. The same measure for `CC(O)CN1CCC(CNCc2ccccc2F)CC1` (stereo unspecified): -0.868%; for `O=C(c1cc(Cl)ccc1F)N1CCCC1Cn1cccn1` (stereo unspecified): -101%. The same measure for `COc1ccccc1CN1C[C@@H]2COC[C@]2(COCc2ccncc2)C1`: 55.3%; for `NCCc1nc(N[C@@H](CO)c2ccccc2)c2ccccc2n1`: -39.4%.

Consider `CC(C)c1nc(C2CCCN2Cc2ccncc2Cl)no1` (stereo unspecified), for which the INHIBITION amounted to -53.3%. For `O=S(=O)(c1cccc(Cl)c1)N1CCCC(Cn2cncn2)C1` (stereo unspecified), the INHIBITION was -36.3%. With `CC(C)[C@@H]1CN(S(=O)(=O)Cc2ccccc2)C[C@H]1C(=O)O`, the INHIBITION was -80.4%. Regarding `COc1ncccc1CNCc1c(C(C)C)nn(C)c1Cl`, the INHIBITION is given as 51.7%. On to `O=C(COCCOc1ccccc1)Nc1ccnn1CC1CCOC1` (stereo unspecified), for which the INHIBITION is on record as -132%. For `Cc1cc2c(N)nc(=O)n(CC(=O)Nc3cccc(Cl)c3)c2s1`, the INHIBITION was -44.3%. Regarding `Cc1cccc(C2(CNC(=O)C(C)S(C)(=O)=O)CCCC2)c1` (stereo unspecified), the INHIBITION is reported as -66%. `c1ccc(CN2CCc3ncnc(-c4cccnc4)c3CC2)nc1`: the INHIBITION is -71.1%. The same measure for `COc1ccsc1C(=O)N1CCCC(n2cncn2)C1` (stereo unspecified): -121%. The same measure for `Cc1nc(CNCc2c(C)nn(C)c2N2CCOCC2)cs1`: 27.5%; for `COc1cc(CNCc2ccnc(N3CCOCC3)c2)cc(OC)c1`: -50.4%; for `O=C(NCC1CCS(=O)(=O)C1)c1ccco1` (stereo unspecified): -48%. The figure for `Cc1ccccc1COCCOCn1c(C)cc(=O)[nH]c1=O` is -70.8%. As to `CC(C)N1[C@H](CN2CCCC2)C[C@@H]2CN(Cc3cnn(C)c3)CC[C@@H]21`, the INHIBITION is listed as -20.1%.

Consider `CCN(CC)S(=O)(=O)c1ccc(CNc2cc(C)nc(C)n2)cc1`, for which the INHIBITION is listed as -79.3%.

In the case of `COc1cc(CNCc2ccco2)ccc1OCCO`, the INHIBITION was -66.2%.

As for `Cc1cc(N2CCC(Cc3ncccn3)C2)ncn1` (stereo unspecified), the INHIBITION was -89.6%. With `COc1cc(OC)nc(N2CCCC(c3nccn3CCN(C)C)C2)n1` (stereo unspecified), the INHIBITION is given as -23.1%. The figure for `CC(C)NCC1OCCc2cn(C)nc21` (stereo unspecified) is -22.9%. As for `CN(CC(=O)NCC1CCCO1)Cc1nc2c(s1)CCCC2` (stereo unspecified), the INHIBITION is -39.8%. On to `CCOc1c(Cl)cccc1NCc1cc(C)on1`, for which the INHIBITION was -51.8%. The figure for `CC1c2ncc(Cn3cccn3)n2CCN1Cc1ccccn1` (stereo unspecified) is -88.5%; for `Cc1ccc(-c2cn[nH]c2C2CCCN(c3cnccn3)C2)cc1` (stereo unspecified) it is -28%; for `Cc1cc(F)ccc1CN1CCCC(O)(CN2CCCC2)C1` (stereo unspecified) it is 66.7%. For the compound `CCc1ccc(C(=O)N2CC[C@H](Oc3cccnc3C)[C@@H](O)CC2)cc1`, the INHIBITION was -41%.

For `O=C(Cn1ccc(-c2ccccc2)n1)N1CCN(C(=O)C2CC2)CC1`, the INHIBITION is reported as -54.1%.

`CSc1ccc(CNC(c2ccccc2)c2nccn2C)cc1` (stereo unspecified): the INHIBITION is recorded as -22.4%. In the case of `c1ncc2c(n1)CN(Cc1nc(-c3ccc4c(c3)OCO4)no1)CC2`, the INHIBITION was 21%. The figure for `Cc1cc(N2CCC(c3ncc[nH]3)CC2)c2ccccc2n1` is 62.6%; for `COCCN(Cc1ccc(C)cc1)CC1CCOC1` (stereo unspecified) it is -104%. The figure for `CNS(=O)(=O)CCCN1CCCC1c1noc(C)n1` (stereo unspecified) is -104%. The figure for `Cc1occc1C(=O)N1CCC2(CCN(Cc3ccccn3)C2=O)C1` (stereo unspecified) is -30.7%. As to `COc1ncc(CN2C[C@@H]3C[C@@H](O)CN3C[C@@H]2Cc2ccccc2)cn1`, the INHIBITION was -117%. The figure for `COCCNc1ccc(CC2CCCNC2)cn1` (stereo unspecified) is -56.2%.
